The source made the active and inactive calls. Unless noted, how the calls were made is not given here.
How the values were obtained:
[1] = resazurin metabolic signal in HepG2 cells – cell-based, resazurin fluorescence, 24 h, PK04 Diversity Set, profiling panel (AID 1172); details: HepG2 viability, higher = more signal; further: test concentration not given here
[2] = budding yeast growth changes without added modifier – OD600, strain BY4716, 24 h, basal condition, primary screen (AID 1173); details: S. cerevisiae BY4716 growth, OD600, 24 h; higher = more signal, called active from +8 up or from −8 down
[3] = viability profiling in MM1S myeloma cells – cell-based, resazurin fluorescence, basal, 24 h, PK04 Diversity Set, profiling panel (AID 1174); details: higher = more signal, called active from +8 up or from −8 down;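 further: MM1S multiple myeloma cell line; test concentration not given here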
[4] = target: Dihydroorotate dehydrogenase (quinone), mitochondrial (Plasmodium falciparum (isolate 3D7)) (UniProt Q08210); assay: inhibition of P. falciparum DHODH – biochemical, C-terminal His tag, absorbance 600 nm, primary screen (AID 1175); details: PfDHODH enzyme, DCIP absorbance 600 nm; higher = more signal, called active from +8 up or from −8 down;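 further: recombinant parasite enzyme with a five histidine tag at its C terminus; test concentration not given here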
Dihydroorotate dehydrogenase (quinone), mitochondrial (Plasmodium falciparum (isolate 3D7)), sequence (Q08210 whole entry, looked up): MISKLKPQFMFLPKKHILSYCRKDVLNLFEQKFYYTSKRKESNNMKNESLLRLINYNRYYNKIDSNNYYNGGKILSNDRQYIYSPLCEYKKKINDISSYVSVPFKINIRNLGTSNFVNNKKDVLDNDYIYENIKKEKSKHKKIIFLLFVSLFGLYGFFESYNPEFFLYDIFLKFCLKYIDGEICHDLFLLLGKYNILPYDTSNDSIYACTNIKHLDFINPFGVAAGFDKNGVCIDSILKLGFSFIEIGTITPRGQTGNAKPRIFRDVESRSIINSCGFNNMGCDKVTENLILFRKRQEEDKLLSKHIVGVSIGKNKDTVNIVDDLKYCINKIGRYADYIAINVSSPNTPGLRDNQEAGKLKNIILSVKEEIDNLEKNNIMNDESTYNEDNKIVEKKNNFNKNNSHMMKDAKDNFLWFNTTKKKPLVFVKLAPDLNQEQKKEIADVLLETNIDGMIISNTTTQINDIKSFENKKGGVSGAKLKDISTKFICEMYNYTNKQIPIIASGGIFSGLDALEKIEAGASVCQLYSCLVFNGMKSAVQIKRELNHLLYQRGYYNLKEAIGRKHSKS

[5] = inhibition of PAO1 biofilm formation – strain PAO1, LB-PBS medium, absorbance 600 nm, primary screen (AID 1176); further: test concentration not given here; details: P. aeruginosa PAO1 growth/biofilm, A600, 12 h; higher = more signal
[6] = growth modulation of vineyard yeast isolate – strain RM11-1a, OD600, basal, 24 h, primary screen (AID 1177);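 further: cultures grown under basal conditions with no added stressor; test concentration not given here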; details: S. cerevisiae RM11-1a growth, OD600, 24 h; higher = more signal, called active from +8 up or from −8 down
[7] = growth of efflux-deficient E. coli DRC39 – strain DRC39, OD650, 24 h, E. coli filamentation inducers, primary screen (AID 1178);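 further: growth measured as culture turbidity by optical density at 650 nm; test concentration not given here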; details: E. coli DRC39 acrAB, higher = more signal, called active from +8 up or from −8 down
[8] = growth of efflux-deficient E. coli DRC39 – strain DRC39, OD650, 48 h, E. coli filamentation inducers, primary screen (AID 1179);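 further: screen aims at cell division blockers that make cells filament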; details: E. coli DRC39 delta-acrAB growth, higher = more signal, called active from +8 up or from −8 down
[9] = viability profiling in RPMI8226 myeloma cells – cell-based, resazurin fluorescence, basal, 24 h, PK04 Diversity Set, profiling panel (AID 1180); details: higher = more signal;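 further: RPMI8826 multiple myeloma cell line at 5000 cells per well; test concentration not given here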
[10] = target: E3 ubiquitin-protein ligase XIAP (Homo sapiens) (UniProt P98170); assay: small molecules binding XIAP protein – biophysical, small-molecule microarray, fluorescence 635 nm, primary screen (AID 1181); details: higher = more signal;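 further: score merges 667 nm emission and signal to noise over triplicate slides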
E3 ubiquitin-protein ligase XIAP (Homo sapiens), sequence (P98170 whole entry, looked up): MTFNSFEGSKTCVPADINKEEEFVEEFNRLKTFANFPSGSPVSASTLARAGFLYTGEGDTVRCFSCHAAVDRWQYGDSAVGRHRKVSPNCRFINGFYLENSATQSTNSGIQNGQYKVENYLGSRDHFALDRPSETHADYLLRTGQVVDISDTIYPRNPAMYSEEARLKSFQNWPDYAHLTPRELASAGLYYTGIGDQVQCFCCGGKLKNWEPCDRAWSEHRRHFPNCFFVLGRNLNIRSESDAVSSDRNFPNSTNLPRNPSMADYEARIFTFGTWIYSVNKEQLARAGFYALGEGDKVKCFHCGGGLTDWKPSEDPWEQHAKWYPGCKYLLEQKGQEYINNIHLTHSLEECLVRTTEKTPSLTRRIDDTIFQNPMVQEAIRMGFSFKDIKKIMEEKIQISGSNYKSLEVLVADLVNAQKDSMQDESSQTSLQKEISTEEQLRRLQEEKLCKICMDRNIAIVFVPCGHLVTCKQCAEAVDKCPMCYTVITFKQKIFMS

Structure (SMILES) | z-score [1] | z-score [2] | z-score [3] | composite z-score [4] | z-score [5] | z-score [6] | z-score [7] | z-score [8] | z-score [9] | composite z-score [10]
O=C1C[C@@H](O)[C@@H](O)[C@@H]2[C@@H]3C(=O)N(Cc4ccccc4)C(=O)[C@@H]3CC[C@H]12 | -0.252 | -0.425 (inactive) | -0.136 (inactive) | 0.318 (inactive) | 0.188 (inactive) | -0.163 (inactive) | -0.418 (inactive) | -0.779 (inactive) | -0.14 | 0.468
COc1ccc(O[C@H]2C=C[C@@H](c3ccccc3)O[C@@H]2COC(=O)NCc2cccc3ccccc23)cc1 | -0.556 | 0.476 (inactive) | -0.079 (inactive) | -0.0459 (inactive) | 0.79 (inactive) | 0.846 (inactive) | -0.424 (inactive) | -0.257 (inactive) | 0.283 | -0.0448
COC(=O)[C@H](C)NC(=O)CCC1CC(OC(=O)NCc2cccc3ccccc23)CC2(CCCC(COC(=O)NCc3cccc(C(F)(F)F)c3)O2)O1 (stereo not given in full) | -0.599 | -0.458 (inactive) | 0.47 (inactive) | -1.5 (inactive) | 0.593 (inactive) | -0.968 (inactive) | -0.289 (inactive) | -0.456 (inactive) | 0.297 | 0.14
COc1ccc(O[C@H]2C=C[C@@H](c3ccccc3)O[C@@H]2CO)cc1 | 0.121 | -4.83 (inactive) | 0.222 (inactive) | -0.163 (inactive) | 0.438 (inactive) | 0.0505 (inactive) | 0.137 (inactive) | -0.447 (inactive) | -0.5 | -0.042
COc1ccc(COC(=O)NN=C2C[C@@H](O)[C@@H](O)[C@@H]3[C@@H]4C(=O)N(c5cccc(Oc6ccccc6)c5)C(=O)[C@@H]4CC[C@H]23)cc1 | 0.609 | -1.08 (inactive) | -0.341 (inactive) | -2.56 (inactive) | -0.872 (inactive) | -1.02 (inactive) | 0.829 (inactive) | 0.751 (inactive) | 0.487 | 0.274
C[C@H]1CC[C@@H](C(=O)O)N[C@@H]1c1cccc(N2CCCC2=O)c1 | 0.672 | -0.281 (inactive) | -0.0691 (inactive) | 0.552 (inactive) | -0.163 (inactive) | 0.765 (inactive) | 0.968 (inactive) | 0.215 (inactive) | -0.652 | 0.0909
COc1cccc([C@H]2Oc3ccc(OC)cc3C(=NO[C@@H](C)c3cc(-c4c(C)cc(C)cc4C)no3)[C@@H]2O)c1 | -0.406 | 1.18 (inactive) | 0.0117 (inactive) | -2.77 (inactive) | 0.523 (inactive) | 1.96 (inactive) | 0.243 (inactive) | -1.43 (inactive) | -0.116 | -0.336
COc1ccc(COC(=O)NN=C2C[C@@H](O)[C@@H](O)[C@@H]3[C@@H]4C(=O)N(C5CCCCC5)C(=O)[C@@H]4CC[C@@H]23)cc1 | -0.578 | -1.29 (inactive) | -0.489 (inactive) | -1.39 (inactive) | -0.118 (inactive) | -0.286 (inactive) | -0.697 (inactive) | -0.437 (inactive) | -0.481 | 0.0225
CCN1C(=O)[C@H]2[C@H]3[C@H](O)[C@H](O)CC(=NOC[C@@H](O)[C@H]4O[C@@H]5OC(C)(C)O[C@@H]5[C@H]4O)[C@@H]3CC[C@H]2C1=O | -1.27 | -0.569 (inactive) | -2.69 (inactive) | -0.898 (inactive) | -0.795 (inactive) | -0.0223 (inactive) | 0.74 (inactive) | 0.144 (inactive) | -0.767 | 0.0126
C#CCCCON=C1C[C@@H](O)[C@@H](O)[C@@H]2[C@@H]3C(=O)N(C[C@@H]4CCCO4)C(=O)[C@@H]3CC[C@H]12 | -0.344 | 0.767 (inactive) | -0.448 (inactive) | 0.347 (inactive) | 0.0001 (inactive) | 0.364 (inactive) | -0.145 (inactive) | 0.212 (inactive) | -0.179 | -0.122
C[C@@H]1CC[C@H]2C(=O)O[C@@H](COc3ccc(C(C)(C)C)cc3)CN2[C@H]1c1ccc(Br)cc1 | 0.7 | -0.481 (inactive) | 0.385 (inactive) | 0.444 (inactive) | 0.11 (inactive) | -0.0191 (inactive) | -0.578 (inactive) | -0.423 (inactive) | 0.749 | -0.327
CC(CCN1CCCc2nc(C)c(C)cc21)=NO[C@@H](C)c1cn([C@H](CO)Cc2ccccc2)nn1 | -0.333 | 0.472 (inactive) | 0.0688 (inactive) | -1.1 (inactive) | -0.725 (inactive) | 0.792 (inactive) | 0.851 (inactive) | 0.961 (inactive) | -0.789 | 0.115

— PubChem BioAssay
